# Reference: doi:10.1101/2024.03.05.583629
# Biological target: pT7_6His-AlfaTag-ZIF268 (human, UniProt P18146 335-423)
# Assay: PADIT-seq
# Details: dsDNA, one strand shown
row,Sequence,binding signal [log2FC]
1,CTCGAGGATATCAAGATCTGGCCTCGGCCCCCCACGCGGAACCTCTAGCTAGCCGACTCACTATAGGGATAATCGCCCTGAGCAAAGACC,0.155 ± 0.108
2,CTCGAGGATATCAAGATCTGGCCTCGGCGCGTGGTTCGGAACCTCTAGCTAGCCGACTCACTATAGGGATAATCGCCCTGAGCAAAGACC,0.121 ± 0.0856
3,CTCGAGGATATCAAGATCTGGCCTCGGCGGATGGGCGGGAACCTCTAGCTAGCCGACTCACTATAGGGATAATCGCCCTGAGCAAAGACC,0.0532 ± 0.0937
4,CTCGAGGATATCAAGATCTGGCCTCGGCGCGTGGGCCGGAACCTCTAGCTAGCCGACTCACTATAGGGATAATCGCCCTGAGCAAAGACC,2.26 ± 0.0976
5,CTCGAGGATATCAAGATCTGGCCTCGGCGGGTGGGCGGGAACCTCTAGCTAGCCGACTCACTATAGGGATAATCGCCCTGAGCAAAGACC,1.66 ± 0.0839
6,CTCGAGGATATCAAGATCTGGCCTCGGCAGATGGGCGGGAACCTCTAGCTAGCCGACTCACTATAGGGATAATCGCCCTGAGCAAAGACC,0.0303 ± 0.101
7,CTCGAGGATATCAAGATCTGGCCTCGGCTGCCCACGCGGAACCTCTAGCTAGCCGACTCACTATAGGGATAATCGCCCTGAGCAAAGACC,0.958 ± 0.086
8,CTCGAGGATATCAAGATCTGGCCTCGGCGCGTGGTAGGGAACCTCTAGCTAGCCGACTCACTATAGGGATAATCGCCCTGAGCAAAGACC,0.402 ± 0.089
9,CTCGAGGATATCAAGATCTGGCCTCGGCGCGTGGGCTGGAACCTCTAGCTAGCCGACTCACTATAGGGATAATCGCCCTGAGCAAAGACC,2.62 ± 0.0973
10,CTCGAGGATATCAAGATCTGGCCTCGGCCGCCCACCTGGAACCTCTAGCTAGCCGACTCACTATAGGGATAATCGCCCTGAGCAAAGACC,0.259 ± 0.108
11,CTCGAGGATATCAAGATCTGGCCTCGGCGCGTGGCTCGGAACCTCTAGCTAGCCGACTCACTATAGGGATAATCGCCCTGAGCAAAGACC,0.122 ± 0.1
12,CTCGAGGATATCAAGATCTGGCCTCGGCGCGTGGTTGGGAACCTCTAGCTAGCCGACTCACTATAGGGATAATCGCCCTGAGCAAAGACC,0.34 ± 0.0919
13,CTCGAGGATATCAAGATCTGGCCTCGGCGGTTGGGCGGGAACCTCTAGCTAGCCGACTCACTATAGGGATAATCGCCCTGAGCAAAGACC,0.0831 ± 0.0849
14,CTCGAGGATATCAAGATCTGGCCTCGGCCGCGGCCGCGGAACCTCTAGCTAGCCGACTCACTATAGGGATAATCGCCCTGAGCAAAGACC,0.0714 ± 0.102
15,CTCGAGGATATCAAGATCTGGCCTCGGCGCGTGGATGGGAACCTCTAGCTAGCCGACTCACTATAGGGATAATCGCCCTGAGCAAAGACC,0.000457 ± 0.106
16,CTCGAGGATATCAAGATCTGGCCTCGGCGCGTGGTGAGGAACCTCTAGCTAGCCGACTCACTATAGGGATAATCGCCCTGAGCAAAGACC,0.258 ± 0.102
17,CTCGAGGATATCAAGATCTGGCCTCGGCCGCCCAGATGGAACCTCTAGCTAGCCGACTCACTATAGGGATAATCGCCCTGAGCAAAGACC,0.0137 ± 0.113
18,CTCGAGGATATCAAGATCTGGCCTCGGCCGCCCACGAGGAACCTCTAGCTAGCCGACTCACTATAGGGATAATCGCCCTGAGCAAAGACC,0.778 ± 0.094
19,CTCGAGGATATCAAGATCTGGCCTCGGCGCGTGGGATGGAACCTCTAGCTAGCCGACTCACTATAGGGATAATCGCCCTGAGCAAAGACC,2.17 ± 0.107

row,Sequence,binding signal [log2FC]
1,CTCGAGGATATCAAGATCTGGCCTCGGCAACCCACGCGGAACCTCTAGCTAGCCGACTCACTATAGGGATAATCGCCCTGAGCAAAGACC,0.721 ± 0.102
2,CTCGAGGATATCAAGATCTGGCCTCGGCGCGTGGGCAGGAACCTCTAGCTAGCCGACTCACTATAGGGATAATCGCCCTGAGCAAAGACC,2.8 ± 0.0823
3,CTCGAGGATATCAAGATCTGGCCTCGGCGCGTGGCTAGGAACCTCTAGCTAGCCGACTCACTATAGGGATAATCGCCCTGAGCAAAGACC,0.021 ± 0.107
4,CTCGAGGATATCAAGATCTGGCCTCGGCGTCCCACGCGGAACCTCTAGCTAGCCGACTCACTATAGGGATAATCGCCCTGAGCAAAGACC,0.365 ± 0.0872
5,CTCGAGGATATCAAGATCTGGCCTCGGCGTGTGGGCGGGAACCTCTAGCTAGCCGACTCACTATAGGGATAATCGCCCTGAGCAAAGACC,3.29 ± 0.0753
6,CTCGAGGATATCAAGATCTGGCCTCGGCGCGTGGGTAGGAACCTCTAGCTAGCCGACTCACTATAGGGATAATCGCCCTGAGCAAAGACC,1.97 ± 0.0958
7,CTCGAGGATATCAAGATCTGGCCTCGGCGCGTGCGCGGGAACCTCTAGCTAGCCGACTCACTATAGGGATAATCGCCCTGAGCAAAGACC,0.264 ± 0.107
8,CTCGAGGATATCAAGATCTGGCCTCGGCGCGTGGCAAGGAACCTCTAGCTAGCCGACTCACTATAGGGATAATCGCCCTGAGCAAAGACC,0.0121 ± 0.1
9,CTCGAGGATATCAAGATCTGGCCTCGGCGTTCCACGCGGAACCTCTAGCTAGCCGACTCACTATAGGGATAATCGCCCTGAGCAAAGACC,0.016 ± 0.0847
10,CTCGAGGATATCAAGATCTGGCCTCGGCCGCCCATGGGGAACCTCTAGCTAGCCGACTCACTATAGGGATAATCGCCCTGAGCAAAGACC,0.0348 ± 0.099
11,CTCGAGGATATCAAGATCTGGCCTCGGCCGCCCAAGTGGAACCTCTAGCTAGCCGACTCACTATAGGGATAATCGCCCTGAGCAAAGACC,0.0066 ± 0.0917
12,CTCGAGGATATCAAGATCTGGCCTCGGCAAGTGGGCGGGAACCTCTAGCTAGCCGACTCACTATAGGGATAATCGCCCTGAGCAAAGACC,2.06 ± 0.0801
13,CTCGAGGATATCAAGATCTGGCCTCGGCCGCCCACGTGGAACCTCTAGCTAGCCGACTCACTATAGGGATAATCGCCCTGAGCAAAGACC,1.68 ± 0.0823
14,CTCGAGGATATCAAGATCTGGCCTCGGCCGCCCCCGCGGAACCTCTAGCTAGCCGACTCACTATAGGGATAATCGCCCTGAGCAAAGACC,1.56 ± 0.0899
15,CTCGAGGATATCAAGATCTGGCCTCGGCGCGTGGTCAGGAACCTCTAGCTAGCCGACTCACTATAGGGATAATCGCCCTGAGCAAAGACC,0.198 ± 0.102
16,CTCGAGGATATCAAGATCTGGCCTCGGCCGCCCATACGGAACCTCTAGCTAGCCGACTCACTATAGGGATAATCGCCCTGAGCAAAGACC,0.364 ± 0.092
17,CTCGAGGATATCAAGATCTGGCCTCGGCCCGTGGGCGGGAACCTCTAGCTAGCCGACTCACTATAGGGATAATCGCCCTGAGCAAAGACC,3.06 ± 0.0841
18,CTCGAGGATATCAAGATCTGGCCTCGGCCGCCCACGGGGAACCTCTAGCTAGCCGACTCACTATAGGGATAATCGCCCTGAGCAAAGACC,1.11 ± 0.0917
19,CTCGAGGATATCAAGATCTGGCCTCGGCGCGTGGACGGGAACCTCTAGCTAGCCGACTCACTATAGGGATAATCGCCCTGAGCAAAGACC,0.177 ± 0.113
